Assay results reported in PubChem BioAssay (NCI).
The panel holds about 83,000 compounds, 20% with a hit somewhere; the sample as a whole holds those more often.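 Note: values are percent growth. 100 is the growth of untreated cells, values between 100 and 0 indicate rising inhibition; between -100 and 0 indicates cell death.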 Unmarked numbers belong to inactive results. Active and inactive are the calls of the source. Rule for the calls: active = growth percent below 10; inactive = the rest.

What was measured:
Assay in all cases: NCI-60 one-dose screen, 48 h (100 = growth as untreated, 0 = no growth, -100 = all killed)
Settings in all cases: 10 µM unless noted
HCT-15 colon = test system: HCT-15 colon
HT29 colon = test system: HT29 colon
SNB-75 CNS = test system: SNB-75 CNS
SNB-19 CNS = test system: SNB-19 CNS
U251 CNS = test system: U251 CNS
PC-3 prostate = test system: PC-3 prostate
SK-MEL-5 melanoma = test system: SK-MEL-5 melanoma
UACC-62 melanoma = test system: UACC-62 melanoma
LOX IMVI melanoma = test system: LOX IMVI melanoma
SK-MEL-28 melanoma = test system: SK-MEL-28 melanoma
SN12C renal = test system: SN12C renal
TK-10 renal = test system: TK-10 renal
ACHN renal = test system: ACHN renal
CAKI-1 renal = test system: CAKI-1 renal
A498 renal = test system: A498 renal
CCRF-CEM leukemia = test system: CCRF-CEM leukemia
MOLT-4 leukemia = test system: MOLT-4 leukemia
SK-MEL-2 melanoma = test system: SK-MEL-2 melanoma
EKVX NSCLC = test system: EKVX NSCLC
UO-31 renal = test system: UO-31 renal

SMILES | growth (HCT-15 colon) | growth (HT29 colon) | growth (SNB-75 CNS) | growth (SNB-19 CNS) [%] | growth (U251 CNS) [%] | growth (PC-3 prostate) [%] | growth (SK-MEL-5 melanoma) | growth (UACC-62 melanoma) | growth (LOX IMVI melanoma) | growth (SK-MEL-28 melanoma) [%] | growth (SN12C renal) | growth (TK-10 renal) [%] | growth (ACHN renal) | growth (CAKI-1 renal) | growth (A498 renal) | growth (CCRF-CEM leukemia) | growth (MOLT-4 leukemia) | growth (SK-MEL-2 melanoma) [%] | growth (EKVX NSCLC) [%] | growth (UO-31 renal)
O=C(/C=C/c1ccccc1)c1c[nH]c2ccccc2c1=O | 4.67% (active) | 8.44% (active) | -15.6% (active) | 16.3 | 11.6 | 26.7 | 43.4% | 29.2% | -32.6% (active) | 66.4 | 8.29% (active) | 22.5 | 11.6% | 4.66% (active) | -6.19% (active) | -12.2% (active) | 9.81% (active) | – | – | –
C(=Nc1ccc(-c2ccc(N=Cc3ccccc3)cc2)cc1)c1ccccc1 | 106% | 93.9% | 83.4% | 107 | 98.3 | 80.3 | 105% | 93.7% | 105% | – | 93.3% | 110 | 101% | 94.3% | 97.9% | 88.3% | – | 109 | 105 | 66.6%
CCCCCCCCCCCCCCCCCC(=O)OCCCCCCCCCCCCC | 108% | 103% | 104% | 113 | 108 | 102 | 114% | 113% | 103% | 125 | – | 122 | 104% | 103% | 105% | 73% | 113% | – | – | –
C=CCOC(=O)C1=C(C)NC2=C(C(=O)CC(C)(C)C2)C1c1ccc(OC)cc1 (stereo not drawn) | 105% | 102% | 81.2% | 92.2 | 103 | 88.3 | 108% | 81.1% | 102% | – | 106% | 114 | 98.6% | 80.8% | 85.5% | 97.4% | 89.7% | 95 | 101 | 85.2%
CN1C(=O)N(C)C2C1NN=c1s/c(=C\c3ccc(C(F)(F)F)cc3)c(=O)n12 (stereo not drawn) | 24.2% | 9.64% (active) | 7.43% (active) | 30 | 21.6 | 18.8 | 4.36% (active) | 26.7% | 36.6% | 60.4 | 41.2% | 55.5 | 44.6% | 29.6% | 18.4% | – | 37.2% | – | – | 49.6%
C[C@@H]1CC2C3CCC4=CC(=O)C=C[C@]4(C)[C@@]3(Cl)[C@@H](O)C[C@]2(C)[C@@]1(OC(=O)c1ccco1)C(=O)CCl (stereo partly drawn) | 79.7% | 70.8% | 86.3% | 86 | 85 | 49.9 | 55% | 42% | 61.6% | 88.9 | 35.4% | 95.6 | 82.4% | 62.2% | 99% | 30% | 31.5% | – | 61.5 | 30.5%
COc1cc(-c2nn(C(=O)NCCN3CCN(C)CC3)cc2-c2ccncc2)ccc1Cl | 88.7% | 47% | 42.3% | 77.5 | 80.9 | 74.3 | 62.4% | 57.6% | 85.9% | 68.1 | 82.4% | 20.5 | 69.5% | 79.7% | 65.8% | 88.8% | 77.4% | – | 46.9 | 54%
C[C@H](NC(=O)c1snnc1C1CC1)c1c(F)cccc1Cl | 93.9% | 119% | 95.1% | 142 | 90 | 98.9 | 98.2% | 87.8% | 93.9% | 110 | 104% | – | 92.1% | 115% | 96.4% | 110% | 101% | – | 115 | 94%
COc1cccc(NC(=O)OC(C)C)c1 | 96.3% | 105% | 96.7% | 116 | 94.9 | 93.5 | 109% | 108% | 102% | 108 | 98.6% | 100 | 101% | 86.4% | 92.7% | 3.14% (active) | 99% | – | 94.7 | 82.1%
CC[C@]1(O)C[C@H]2CN(CCc3c([nH]c4ccccc34)C(C(=O)OC)(c3cc4c(cc3OC)N(C)[C@H]3[C@@](O)(C(=O)OC)[C@H](OC(C)=O)[C@]5(CC)[C@@H]6C[C@@H]6CN6CC[C@]43[C@@H]65)C2)C1 (stereo partly drawn) | 19.5% | 7.29% (active) | -14.6% (active) | 24 | 13.7 | 18.9 | -80.1% (active) | 14.5% | 5.88% (active) | 53.7 | 22.2% | 52.7 | 5.92% (active) | -13.2% (active) | 16.6% | 4.35% (active) | 3.74% (active) | – | 35.2 | 9.66% (active)
COc1ccc(/C=N/NC(N)=S)c(OC)n1 | 86.9% | 93.4% | 79.5% | 102 | 95.8 | 105 | 93.1% | 96.8% | 102% | 98.5 | 98.5% | 112 | 100% | 113% | 99.1% | – | 90.8% | – | – | –
COc1cc(OC)c(C(=O)/C=C/c2cccc(OC(C)=O)c2)cc1CC=C(C)C | 55% | 84.2% | 77.5% | 101 | 44.6 | 36 | 64.2% | 47.3% | 48.3% | 67.8 | 62.1% | 162 | 74.9% | 241% | 120% | 9.5% (active) | 32% | – | 107 | –
CS(=O)(=O)c1ccc(C(=O)N/N=C/c2ccccc2O)cc1 | 18% | 43.6% | 77.8% | 45.4 | 27.8 | 54.3 | 32.2% | 16.4% | 21.4% | 55.9 | 58.7% | 45.8 | 28.3% | 34.9% | 75.2% | – | 9.19% (active) | – | 25.8 | 18%
COc1ccc(-c2cc(-c3cc4ccccc4oc3=O)n(-c3ccccc3)n2)cc1 | 103% | 83.8% | 77% | 82 | 31.4 | 76.1 | 94.5% | 80.3% | 59.8% | 106 | 67% | 141 | 73.2% | 97.1% | 91.3% | 94.5% | – | – | 67.5 | –
COc1ccc2nc(-c3ccc(-c4noc(-c5ccc(Cl)cc5)n4)cc3)[nH]c2c1 | 75.8% | 82% | 31.8% | 95.6 | 78.2 | 67.1 | 78.8% | 58.3% | 57.3% | – | 77.7% | 120 | 77.9% | 92.1% | 90.7% | 57% | 79% | 100 | 91.2 | 55.8%
O=S1(=O)NCCCN1CCNc1nccc(-c2c(-c3cccc(O)c3)nc3sccn23)n1 | 95.5% | 56.2% | 37.9% | 119 | 77.4 | 106 | 74.2% | -6.85% (active) | 20.1% | 24 | 43.4% | 121 | 50.5% | 67.4% | 98.9% | 60.1% | 65.2% | – | 141 | 94.1%
